Values without a mark were called inactive. Activity calls are given as the source filed them. Cut-off read from the data, not from the text of the source: active = inhibition above about 30%; inactive = the rest.
Test: growth suppression of yeast trafficking mutant, preliminary HTS, modulators of trafficking downstream of Golgi apparatus project, 1536-format plate, OD 615 nm (AID 637)
Conditions: yeast transport mutant growth, absorbance 615 nm, 18 h; active compounds read high

Structure (SMILES) | inhibition
CCCCn1cnc2c(cnn2-c2ccc(Cl)cc2)c1=O | 2.91%
Cc1ccc(N2CCN(C(=O)c3ccccc3Br)CC2)c(C)c1 | 0.16%
COc1cccc(CN2CCN(C(=O)c3ccco3)CC2)c1OC | 0.95%
CCOC(=O)c1nnn(CC(=O)Nc2cccc(OC)c2)c1C(=O)OCC | 0.98%
O=C(CCN1C(=O)c2ccccc2C1=O)OCN1C(=O)c2ccccc2C1=O | -3.17%
COc1ccccc1CC1(C)NC(=O)N(CC(=O)Nc2cc(C)on2)C1=O (stereo unspecified) | 4.13%
c1ccc(CNc2c3c(nc4ncnn24)CCCC3)nc1 | -3.33%
Cc1cc(C(=O)OCCO)c(C#N)c(N)n1 | 1.94%
CN(c1ccccc1)S(=O)(=O)c1ccc(C(=O)OCC(=O)N2CCOCC2)cc1 | 3.17%
CCC1C(=O)n2nc(-c3ccccc3)cc2N=C1C (stereo unspecified) | -3.17%
NC(=O)c1c(NC(=O)CSc2nnc(-c3ccco3)n2-c2ccccc2)sc2c1CCC2 | 35.7% (active)
CCN(Cc1cc2ccccc2[nH]c1=O)S(=O)(=O)c1ccccc1 | -2.38%
CCOC(=O)C1CCCN(Cc2nc(N)nc(Nc3ccc(C)cc3)n2)C1 (stereo unspecified) | 7.54%
COc1cccc(NC(=O)CSc2nnc(-c3cccs3)n2C)c1 | -1.67%
O=C(Nc1cccc(C(=O)N2CCOCC2)c1)c1cccnc1 | -3.11%
C=CCn1c(=O)[nH]c2cc(C(=O)N3CCN(c4cc(C)ccc4C)CC3)ccc2c1=O | -0.83%

— PubChem BioAssay
